# Only some compounds are listed: those with a hit (about 4.5% of all), similar ones and a draw of the others.
# hgDAF-12 ag – agonists of H. glycines DAF-12 nuclear receptor; 370,000 compounds, 1.8% hits; HEK293 GAL4-hgDAF12 UAS-luciferase reporter, agonist luminescence; normalized to butyrate control; activation, % at 6.8 µM;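 active means activation above a cutoff set at the mean of all screened compounds plus 3 SD, cut at about 10% in these data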;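 further: 0% = DMSO wells and 100% = sodium butyrate wells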
# ssDAF-12 act – activators of S. stercoralis DAF-12 nuclear receptor; HEK293 ssDAF-12/GRIP1 lit1-tk-luc reporter, luminescence; % of 3 µM dafachronic acid response; activation, % at 6.8 µM; 370,000 compounds, 1% hits; AID 652126;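 active means activation above the mean over all tested compounds plus 3 SD, cut at about 0.9% in these data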;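 further: 0% = DMSO-only wells and 100% = 3 µM delta7-dafachronic acid wells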
# hcDAF12 agonist – H. contortus DAF-12 activation, primary screen; HEK293 hcDAF-12 lit1-tk-luc reporter, luminescence; 0% DMSO, 100% Δ7-dafachronic acid; activation, % at 6.8 µM; 370,000 compounds, 1.4% hits; AID 652067;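 active means activation above the mean of all tested compounds plus 3 SD, cut at about 5.5% in these data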;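 further: 100% = response to 3 µM Δ7-dafachronic acid high control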
# DAX1 inh-1 – inhibits human nuclear receptor DAX1. 340,000 compounds, 0.99% hits. inhibition, % at 6.75 µM. HEK293 Gal4-DAX1 luciferase reporter, luminescence;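 active means inhibition above the mean over all tested compounds plus 3 SD, cut at about 4.2% in these data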;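 further: 0% = DAX1-transfected cells with DMSO and 100% = empty-vector control cells with DMSO; inhibition shows as a rise in luminescence from relieved DAX1 repression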
# Target sequence (P51843 207-470 limits assumed): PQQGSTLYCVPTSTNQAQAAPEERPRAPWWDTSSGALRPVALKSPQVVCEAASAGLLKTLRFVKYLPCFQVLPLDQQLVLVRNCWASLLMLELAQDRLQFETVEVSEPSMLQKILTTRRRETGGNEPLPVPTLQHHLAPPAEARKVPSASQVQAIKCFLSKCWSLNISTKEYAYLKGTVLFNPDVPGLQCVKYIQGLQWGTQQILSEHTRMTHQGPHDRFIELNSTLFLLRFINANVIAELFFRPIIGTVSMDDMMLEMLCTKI
# DAX1 inh-2 – DAX1 (NR0B1) inhibition, primary screen | 370,000 compounds, 1.1% hits | AID 652010 | inhibition, % at 6.8 µM | HEK293T StAR-luciferase reporter, SF-1/DAX-1 repression relief;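 active means inhibition above the mean over all tested compounds plus 3 SD, cut at about 3.6% in these data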;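 further: 0% = DAX-1 cells with DMSO and 100% = cells lacking DAX-1 with DMSO; higher inhibition means more luminescence from relief of DAX-1 repression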
# FXN GAA850 act – increases GAA850 frataxin promoter reporter activity | HEK293 lucGAA850 FXN promoter luciferase reporter, 24 h; percent of 10 µM SAHA response | activation, % at 6 µM | 360,000 compounds, 0.56% hits | AID 540364;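 active means activation above the average of all compounds screened plus 3 SD, cutoff fixed separately per campaign, cut at about 7.5% in these data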;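 further: 0% = DMSO wells and 100% = 10 µM SAHA wells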
# LXR ag – counter-screen for hcDAF-12 agonists: agonists of human LXR-beta; HEK293 Gal4-LXR tk-luc reporter, luminescence, 24 h; normalized: DMSO 0%, positive control 100%; activation, % at 6.8 µM; 3,400 tested, under 10 active; shares compounds with hcDAF12 agonist;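 active means mean percent activation of the reporter above a cutoff set as the average over tested compounds plus their standard deviation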
# hcDAF12 conf – hcDAF-12 agonism, confirmation assay | activation, % at 6.8 µM | AID 743032 | 3,400 compounds, 61% hits | shares compounds with hcDAF12 agonist | HEK293 hcDAF-12 lit1-tk-luc reporter, luminescence; % of Δ7-dafachronic acid response;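 active means mean activation across triplicate tests above the threshold derived from the earlier primary screen, cut at about 5.5% in these data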;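 further: 0% = DMSO only wells and 100% = 3 µM Δ7-dafachronic acid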
# An asterisk follows results filed as active; / = not tested or not shown.
SMILES,hgDAF-12 ag,ssDAF-12 act,hcDAF12 agonist,DAX1 inh-1,DAX1 inh-2,FXN GAA850 act,LXR ag,hcDAF12 conf
CC(=O)c1ccc(OC(C)c2nc3ccccc3s2)cc1 (stereo not given),5,1.0*,7.7*,2,0,3,0,9.6*
O=C(O)c1sc2cc(C(F)(F)F)cnc2c1-c1ccccc1,1,-2,0,2,-1,0,/,/
Nc1c(-c2ccccc2)n[nH]c1-c1ccccc1,8,-1,7.0*,-1,1,6,1,7.7*
O=C(Nc1ccc(F)cc1F)Nc1ccc(F)cc1F,-3,-2,-2,-2,0,4,/,/
Cc1cc(O)cc(=O)n1-c1cc(C(F)(F)F)cc(C(F)(F)F)c1,3,-1,-1,/,1,/,/,/
O=C(OCc1ccc(CSc2nnc(-c3cccc4ccccc34)o2)cc1)c1ccc(F)cc1,0,-2,0,/,/,/,/,/
CC(=O)c1sc(NC(=O)c2cccs2)nc1C,2,-1,-1,2,0,1,/,/
N#Cc1c(SCC(=O)Nc2nc3ccccc3s2)sc2c(O)cc(=O)[nH]c12,4,1,7.9*,-1,1,0,0,5
Cc1cc(Br)ccc1OCC(=O)NC1CCCC1,-3,-2,-4,-2,-7,0,/,/
CCn1c(=N)n(CC(=O)c2ccc(Cl)c(Cl)c2)c2ccccc21,8,1,9.5*,2,1,1,1,5.8*
CCn1c(=NC(=O)c2ccco2)sc2cccc(F)c21,13*,1,12*,2,2,3,1,8.4*
O=C(c1ccccc1)c1cc2ccccc2oc1=O,3,0,6.9*,0,1,0,0,5
Cn1c2ccc(F)cc2c2nnc(SCCN3CCCCC3)nc21,5,1.1*,8.2*,2,1,5,0,6.9*
COC(=O)c1ccccc1NC(=S)NC(=O)c1ccc(C)cc1,10,0,7.4*,0,1,1,0,4
O=C(Nc1ccc(Br)cc1)Nc1ccccc1Cl,9,0,7.7*,-1,0,0,1,4
CCOn1c(=O)c(-c2cccc3ccccc23)[n+]([O-])c2ccccc21,-2,-1,3,-1,0,1,/,/
COc1ccc(NC(=O)NC23CC4CC(CC(C4)C2)C3)cc1OC,0,-1,-1,-1,0,2,/,/
Nc1cc2sc(-c3ccc(C(=O)O)cc3)nc2cc1Cl,8,-1,4,-1,3,3,/,/
CCOC(=O)c1sc2nc(-c3ccccc3)ccc2c1N,24*,0,9.0*,2,4.3*,2,2,11*
O=c1oc2ccccc2c(Nc2cc3ccccc3cc2O)c1[N+](=O)[O-],17*,1.0*,8.3*,-3,-1,1,1,14*
COc1cccc2nc3c(C(=O)NCCN(C)C)cccc3cc12,-5,0,1,-2,-5,0,/,/
O=C1CC(C(=O)Nc2ccc(Cl)cc2)n2ncnc2N1 (stereo not given),-2,-1,-1,0,0,0,/,/
CS(=O)(=O)N1N=C(c2ccccc2)CC1c1ccc2c(c1)OCO2 (stereo not given),7,1,7.0*,2,1,5,0,7.4*
COc1ccc(C(=O)NC(C)c2ccccc2)cc1Br (stereo not given),-5,0,-2,-1,-1,-1,/,/
CN(CC(=O)OCC(N)=O)S(=O)(=O)c1ccc(Cl)cc1,2,-2,0,3,1,2,/,/
SMILES,hgDAF-12 ag,ssDAF-12 act,hcDAF12 agonist,DAX1 inh-1,DAX1 inh-2,FXN GAA850 act,LXR ag,hcDAF12 conf
O=C(Cc1ccccc1)N1CCC(Oc2cccnc2)CC1,1,-2,0,/,1,/,/,/
CC(=O)Oc1ccc(Cl)cc1/C=C/c1ccc2ccccc2n1,11*,1,8.4*,1,2,6,1,6.2*
O=C(/C=C/c1ccc([N+](=O)[O-])cc1)NCc1ccccn1,4,-1,-1,0,-1,0,/,/
Cc1ccc(C)c(COC(=O)c2cccc(S(=O)(=O)N3CCCC3)c2)c1,-1,-1,0,0,-2,0,/,/
O=C1c2ccccc2C(=O)C1c1nccc2ccccc12,18*,4.0*,27*,2,3,5,2,24*
COc1ccc(CN2C(=O)N3Cc4ccc(C)cc4C3CS2(=O)=O)cc1 (stereo not given),1,-1,0,/,-1,/,/,/
COC(=O)c1ccccc1NC(=S)NC(=O)c1ccc2c(c1)OCO2,1,0,2,-1,0,2,/,/
Cc1ccsc1/C=N/N=C/c1sccc1C,17*,1.6*,11*,2,3,2,2,14*
Fc1ccccc1-c1nc(-c2ccc(Br)o2)no1,21*,2.3*,17*,2,3,0,2,17*
O=c1c2cc(F)ccc2[nH]c(=S)n1CCCN1CCOCC1,-2,-2,11*,4,0,1,0,-1
CCOC(=O)c1sc(NC(=O)c2cccs2)nc1C,6,1.9*,11*,2,1,4,1,6.3*
C=CCN1C(=O)[C@H](CC(=O)NCc2cccc(C(F)(F)F)c2)[C@@]2(C(=O)OCC)CCCC=C12,5,-1,-1,/,-1,/,/,/
Cc1ccc2cc(/C=N/Nc3nc4ccccc4[nH]3)c(Cl)nc2c1,11*,0.9*,13*,-1,2,5,1,15*
C=CCS/C(N)=N\N=C\c1c(O)ccc2ccccc12,17*,1.9*,14*,4,3,7,1,11*
O=C1Cc2ccccc2C(=O)N1CCc1ccccc1,6,0,6.9*,4.7*,0,2,0,4
Cc1ccccc1-c1cc2c(nn1)-c1ccccc1C2=O,5,1.5*,7.2*,0,0,4,1,6.2*
Cc1nccn1CC(=O)N/N=C/c1c[nH]c2ccccc12,3,-1,8.3*,2,0,1,0,-1

# High-throughput results from PubChem BioAssay.
